Our source for the composite z-score and z-score values is PubChem BioAssay.

Calls of active or inactive are those of the source.

Assay [1] is described as follows: small molecules captured by biotinylated probe aFSTL3 – biochemical, small-molecule microarray, fluorescence 635/667, stem cell growth factor project, primary screen (AID 1064).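 Further: measures binding of the biotinylated anti-FSTL3 antibody to printed compounds.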 The following applies: higher = more signal.
Assay [2] is described as follows: binders from COS7 lysate, DM2A8 probe, primary screen, torsin A project, cell lysate, small-molecule microarray, fluorescence 635/667 (AID 1065). The following applies: higher = more signal, COS7 lysate expressing mutant human TOR1A.
Assay [3] is described as follows: small molecules captured by biotinylated probe aFGF2 – biochemical, small-molecule microarray, fluorescence 635/667, stem cell growth factor project, primary screen (AID 1067).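 Further: measures binding of biotinylated aFGF2 protein to printed compounds on slides; z-score merges feature fluorescence and signal-to-noise across triplicate slides.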 The following applies: higher = more signal.
A short description of assay [4]: small molecules captured by biotinylated probe aFGF10 – biochemical, small-molecule microarray, fluorescence 635/667, stem cell growth factor project, primary screen (AID 1071).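 Further: score merges 667 nm spot intensity and signal to noise from triplicate slides.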 The following applies: higher = more signal.
The target in assay [5] is Neurogenic locus notch homolog protein 2 (Homo sapiens) (UniProt Q04721). In words: small molecules binding Notch2 protein – biochemical, small-molecule microarray, 635 nm fluorescence, stem cell growth factors, primary screen (AID 1073). The following applies: higher = more signal.
The target in assay [6] is Pro-neuregulin-1, membrane-bound isoform (Homo sapiens) (UniProt Q02297). In words: small molecules binding neuregulin-1 protein – biochemical, small-molecule microarray, fluorescence 635/667, psychiatric disease protein project, primary screen (AID 1075).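 Further: score combines 667 nm spot fluorescence with signal to noise.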 The following applies: NRG1 binding, 635 nm fluorescence, higher = more signal.
Sequence of Pro-neuregulin-1, membrane-bound isoform (Homo sapiens) (Q02297 whole entry, looked up, the tested form may be a part, canonical isoform): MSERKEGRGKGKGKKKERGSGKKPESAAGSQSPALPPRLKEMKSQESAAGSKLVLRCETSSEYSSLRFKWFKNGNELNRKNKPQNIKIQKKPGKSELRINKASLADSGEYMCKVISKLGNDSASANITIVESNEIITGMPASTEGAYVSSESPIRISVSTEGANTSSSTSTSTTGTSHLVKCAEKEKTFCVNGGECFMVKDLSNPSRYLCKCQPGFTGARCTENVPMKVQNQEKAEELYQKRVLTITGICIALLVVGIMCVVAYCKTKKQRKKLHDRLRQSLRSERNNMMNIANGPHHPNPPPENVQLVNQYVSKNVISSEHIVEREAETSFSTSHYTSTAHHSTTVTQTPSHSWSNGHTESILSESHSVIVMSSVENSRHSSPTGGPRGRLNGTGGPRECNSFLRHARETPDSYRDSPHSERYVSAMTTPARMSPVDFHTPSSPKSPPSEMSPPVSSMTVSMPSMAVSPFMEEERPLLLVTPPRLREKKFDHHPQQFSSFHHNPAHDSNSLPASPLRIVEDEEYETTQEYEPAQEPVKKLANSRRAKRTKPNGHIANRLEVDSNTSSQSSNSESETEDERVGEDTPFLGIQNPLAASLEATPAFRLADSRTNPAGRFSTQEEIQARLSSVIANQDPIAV
Assay [7] relates to Neuregulin-1 EGF-like domain. The assay is described as follows: small molecules binding NRG1 EGF domain – biochemical, small-molecule microarray, 635 nm fluorescence, primary screen (AID 1081).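 Further: binding of the protein to compounds printed on small-molecule microarray slides.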 The following applies: higher = more signal.
The nature of assay [8]: FRG1 expression reporter modulators in myotubes – cell-based, C2C12 myotubes, firefly/Renilla luciferase, luminescence, FRG1 inhibition for FSHD, primary screen (AID 1084). The following applies: FRG1 promoter luciferase, higher = more signal, called active from +8 up or from −8 down.
A short description of assay [9]: small molecules captured by biotinylated probe aFST – biochemical, small-molecule microarray, fluorescence 635/667, stem cell growth factor project, primary screen (AID 1086).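 Further: score merges 667 nm fluorescence with signal-to-noise of each printed compound spot.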 The following applies: higher = more signal.
Assay [10] can be described thus: binders of probe aHhip on microarray, primary screen, stem cell growth factor project, biochemical, small-molecule microarray, fluorescence 635/667 (AID 1087).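 Further: score merges spot fluorescence at 667nm with spot signal to noise ratio.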 The following applies: higher = more signal.
The test system of assay [11] is PRMT1 (protein arginine N-methyltransferase 1). In words: small molecules binding arginine methyltransferase PRMT1 – biochemical, small-molecule microarray, 635 nm fluorescence, primary screen (AID 1088).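 Further: binding of Prmt1 protein to compounds spotted on small-molecule microarray slides.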 The following applies: higher = more signal.
Assay [12] in a line: growth effects on S. cerevisiae YJM789 – YJM789 clinical isolate, OD600, 24 h, basal, primary screen (AID 1089).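 Further: growth of clinical yeast isolate S. cerevisiae YJM 789 seeded 1000 cells per well; test concentration not given here.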 The following applies: higher = more signal, called active from +8 up or from −8 down.
Assay [13] in a line: S. pombe growth modifiers, basal conditions – strain 972, OD600, 24 h, no modulator, primary screen (AID 1090).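 Further: basal condition with compound alone and no growth modifier present; test concentration not given here.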 The following applies: S. pombe 972 growth, higher = more signal, called active from +8 up or from −8 down.
The nature of assay [14]: budding yeast growth modifiers under rapamycin – strain BY4716, OD600, 96 h, primary screen (AID 1091). Further: test concentration not given here. The following applies: S. cerevisiae BY4716 + rapamycin, higher = more signal, called active from +8 up or from −8 down.
Assay [15] addresses Torsin-1A-interacting protein 2 (Homo sapiens) (UniProt Q8NFQ8). In words: small molecules binding lysate-expressed LULL1 – cell lysate, human LULL1 lysate, 635/667 nm fluorescence, primary screen (AID 1092).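 Further: score merges per-feature 667 nm fluorescence with signal-to-noise.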 The following applies: small-molecule microarray, hLULL1 lysate binding, 635 nm fluorescence; higher = more signal.
Assay [16] can be described thus: optical density change of DRC41 E. coli – strain DRC41, OD650, 24 h, E. coli filamentation project, primary screen (AID 1093).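 Further: MC1000 strain lacking acrAB efflux and sulA so SOS filamentation is blocked; test concentration not given here.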 The following applies: E. coli DRC41 growth, higher = more signal, called active from +8 up or from −8 down.
Assay [17] is described as follows: probe aLefty2 binding to arrayed compounds – biochemical, biotinylated probe, 635/667 nm fluorescence, primary screen (AID 1094).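 Further: score merges spot fluorescence near 667 nm with spot signal-to-noise ratio.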 The following applies: small-molecule microarray, higher = more signal.
Assay [18] relates to Noggin (protein binding on small-molecule microarray). The assay is described as follows: small molecules binding Noggin protein – biochemical, 635/667 nm fluorescence, primary screen (AID 1095).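 Further: score merges 667 nm feature fluorescence with signal to noise over triplicate slides.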 The following applies: 635 nm fluorescence, higher = more signal.
Assay [19] concerns the target Neurogenic locus notch homolog protein 3 (Homo sapiens) (UniProt Q9UM47). In words: small molecules binding NOTCH3 protein – biochemical, 635/667 nm fluorescence, primary screen (AID 1096). The following applies: small-molecule microarray, 635 nm fluorescence, higher = more signal.
Assay [20] can be described thus: probe aEGFR binding to arrayed compounds – biochemical, biotinylated probe, 635/667 nm fluorescence, primary screen (AID 1097).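 Further: probe is a biotinylated anti-EGFR antibody binding compounds printed on slides; score combines fluorescence near 667 nm and signal to noise of each spot.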 The following applies: small-molecule microarray, higher = more signal.

Sequence of Neurogenic locus notch homolog protein 3 (Homo sapiens) (Q9UM47 whole entry, looked up): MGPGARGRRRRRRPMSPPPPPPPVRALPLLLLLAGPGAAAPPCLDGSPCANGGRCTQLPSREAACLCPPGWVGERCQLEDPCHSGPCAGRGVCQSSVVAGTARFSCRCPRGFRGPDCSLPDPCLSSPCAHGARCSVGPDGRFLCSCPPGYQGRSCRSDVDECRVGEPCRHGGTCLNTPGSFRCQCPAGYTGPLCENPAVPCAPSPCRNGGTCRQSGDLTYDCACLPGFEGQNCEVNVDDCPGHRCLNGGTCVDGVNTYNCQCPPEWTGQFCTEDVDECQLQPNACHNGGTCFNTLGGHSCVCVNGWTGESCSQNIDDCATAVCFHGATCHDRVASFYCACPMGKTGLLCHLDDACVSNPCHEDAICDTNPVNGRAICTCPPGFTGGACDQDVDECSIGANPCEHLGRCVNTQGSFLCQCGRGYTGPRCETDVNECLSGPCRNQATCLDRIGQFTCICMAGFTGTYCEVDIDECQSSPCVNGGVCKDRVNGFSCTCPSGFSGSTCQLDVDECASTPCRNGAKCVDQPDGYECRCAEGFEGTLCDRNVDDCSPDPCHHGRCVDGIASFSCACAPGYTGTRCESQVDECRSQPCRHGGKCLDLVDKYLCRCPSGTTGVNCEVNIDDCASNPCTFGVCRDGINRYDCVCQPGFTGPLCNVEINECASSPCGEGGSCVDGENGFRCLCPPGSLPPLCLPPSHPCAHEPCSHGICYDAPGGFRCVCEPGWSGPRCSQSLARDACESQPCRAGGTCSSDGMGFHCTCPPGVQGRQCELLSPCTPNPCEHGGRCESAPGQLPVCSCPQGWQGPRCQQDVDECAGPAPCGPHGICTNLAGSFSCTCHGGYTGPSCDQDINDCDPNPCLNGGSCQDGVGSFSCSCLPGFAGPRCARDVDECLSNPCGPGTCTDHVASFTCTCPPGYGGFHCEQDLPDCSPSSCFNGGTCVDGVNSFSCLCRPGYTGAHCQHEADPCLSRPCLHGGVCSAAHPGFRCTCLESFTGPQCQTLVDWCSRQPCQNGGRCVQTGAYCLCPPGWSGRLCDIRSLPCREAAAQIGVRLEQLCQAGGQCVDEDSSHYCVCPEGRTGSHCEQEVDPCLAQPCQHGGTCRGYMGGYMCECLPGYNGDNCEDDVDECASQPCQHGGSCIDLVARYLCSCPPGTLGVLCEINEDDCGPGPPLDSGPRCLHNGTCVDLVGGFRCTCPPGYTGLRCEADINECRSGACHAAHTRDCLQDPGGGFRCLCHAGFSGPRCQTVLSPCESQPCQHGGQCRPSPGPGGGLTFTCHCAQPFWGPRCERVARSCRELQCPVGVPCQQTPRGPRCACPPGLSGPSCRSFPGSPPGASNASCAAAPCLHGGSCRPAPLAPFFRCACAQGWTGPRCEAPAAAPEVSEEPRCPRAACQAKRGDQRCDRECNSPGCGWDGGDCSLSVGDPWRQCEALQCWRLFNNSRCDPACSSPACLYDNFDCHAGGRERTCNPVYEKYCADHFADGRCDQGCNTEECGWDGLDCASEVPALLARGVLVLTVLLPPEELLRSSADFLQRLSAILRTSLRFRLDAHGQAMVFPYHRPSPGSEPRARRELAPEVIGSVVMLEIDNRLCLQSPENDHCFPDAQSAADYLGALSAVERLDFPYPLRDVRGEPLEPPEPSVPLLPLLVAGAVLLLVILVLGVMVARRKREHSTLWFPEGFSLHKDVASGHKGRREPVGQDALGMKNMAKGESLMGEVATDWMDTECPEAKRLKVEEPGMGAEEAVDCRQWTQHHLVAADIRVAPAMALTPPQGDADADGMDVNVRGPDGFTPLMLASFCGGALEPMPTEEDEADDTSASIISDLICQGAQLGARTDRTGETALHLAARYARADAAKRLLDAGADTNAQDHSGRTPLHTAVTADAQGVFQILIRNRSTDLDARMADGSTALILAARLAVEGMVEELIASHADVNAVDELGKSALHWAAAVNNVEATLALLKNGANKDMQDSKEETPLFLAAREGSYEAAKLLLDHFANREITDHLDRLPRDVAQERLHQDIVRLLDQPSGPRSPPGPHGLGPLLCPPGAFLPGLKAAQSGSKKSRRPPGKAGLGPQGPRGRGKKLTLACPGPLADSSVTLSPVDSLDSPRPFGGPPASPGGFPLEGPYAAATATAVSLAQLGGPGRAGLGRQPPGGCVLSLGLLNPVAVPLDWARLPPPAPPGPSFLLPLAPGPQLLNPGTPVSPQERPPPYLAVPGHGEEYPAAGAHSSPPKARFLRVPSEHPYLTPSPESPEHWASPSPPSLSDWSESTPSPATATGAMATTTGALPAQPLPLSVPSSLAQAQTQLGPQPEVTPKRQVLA
Sequence of Torsin-1A-interacting protein 2 (Homo sapiens) (Q8NFQ8 whole entry, looked up): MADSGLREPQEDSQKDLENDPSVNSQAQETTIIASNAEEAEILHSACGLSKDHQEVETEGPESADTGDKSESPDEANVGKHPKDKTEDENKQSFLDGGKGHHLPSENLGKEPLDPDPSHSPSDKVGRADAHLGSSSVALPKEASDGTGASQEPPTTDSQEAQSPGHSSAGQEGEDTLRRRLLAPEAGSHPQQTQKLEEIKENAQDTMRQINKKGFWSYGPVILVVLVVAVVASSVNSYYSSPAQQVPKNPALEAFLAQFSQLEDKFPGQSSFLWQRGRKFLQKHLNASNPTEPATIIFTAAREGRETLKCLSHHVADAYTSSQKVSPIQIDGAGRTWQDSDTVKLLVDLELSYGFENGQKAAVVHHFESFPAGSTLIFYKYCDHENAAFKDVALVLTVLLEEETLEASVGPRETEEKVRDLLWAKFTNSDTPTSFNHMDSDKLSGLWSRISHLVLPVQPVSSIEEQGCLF

Take `CC[C@@H]1C=C(C(=O)O)[C@H](c2ccco2)N1S(=O)(=O)c1ccc(C)cc1`: the composite z-score is 0.001 in [1]; 0.0518 in assay [2]; -0.0141 in assay [3]; -0.214 in [4]; -0.974 in assay [5]; 0.179 in assay [6]. The composite z-score in [7] is 0.504; in [9], 0.545; in assay [10] it was -0.0391; in assay [11] it was 0.475; in assay [15] it was 0.0172; in assay [17], -0.0644. Also, the composite z-score in assay [18] is 0.237; in assay [19], -0.14; in assay [20] it was -0.171. Further, the z-score was 0.0623 (inactive) in assay [8]; 0.316 (inactive) in [12]; 0.535 (inactive) in assay [13]; -0.407 (inactive) in assay [14]; 0.0597 (inactive) in [16].

As for `CN(C)C(=O)[C@]1(Cc2ccccc2N=[N+]=[N-])N=C(c2ccc(OCCCO)cc2)O[C@@H]1c1ccccc1`, the composite z-score in [1] came to 0.127; in assay [2], 0.227; in [3] it was 0.0901; in [4] it was 0.071; in [5] it was 1.31; in assay [6] it was 1.78. In addition, the composite z-score was 1.13 in assay [7]; 0.627 in assay [9]; -0.374 in assay [10]; 1.39 in assay [11]; 3.02 in [15]; 0.149 in [17]. The composite z-score in assay [18] was 1.21; in assay [19], 0.905; in assay [20], -0.0512. Besides, the z-score is -2.65 (inactive) in assay [8]; -0.958 (inactive) in assay [12]; -2.29 (inactive) in assay [13]; -0.195 (inactive) in assay [14]; 0.677 (inactive) in assay [16].

For the compound `COc1ccc(CCNC(=O)[C@@H]2c3ccccc3C(=O)N(C3Cc4ccccc4C3)[C@H]2c2ccc(CO)cc2)cc1`, the composite z-score in [1] is 0.287; in [2], -0.249; in [3], 0.0628; in assay [4], 0.219; in assay [5], -0.395; in assay [6] it was 1.49. Moreover, the composite z-score in assay [7] was 1.05; in assay [9] it was -0.183; in [10] it was 0.113; in assay [11], 1.34; in [15], 1.75; in [17], 0.0349. Besides, the composite z-score in assay [18] was -0.155; in [19] it was -0.145; in assay [20], -0.0624. The z-score in assay [8] was -1.06 (inactive); in assay [12], 0.629 (inactive); in [13], 0.0128 (inactive); in assay [14] it was 0.332 (inactive); in assay [16] it was -0.141 (inactive).

In the case of `CC(C)N1C(=O)c2ccccc2[C@](C)(C(=O)NCc2ccccc2)[C@@H]1c1ccc(CO)cc1`, the composite z-score is 0.197 in assay [1]; 0.0699 in [2]; -0.157 in assay [3]; -0.158 in assay [4]; -0.463 in [5]; -1.06 in assay [6]. For the same compound, the composite z-score in assay [7] is 0.744; in assay [9], -0.27; in [10], -0.0994; in assay [11], 0.0055; in assay [15], 1.91; in assay [17] it was 0.0322. In addition, the composite z-score in assay [18] was -0.969; in assay [19] it was -0.394; in assay [20], -0.244. The z-score in assay [8] is -1.03 (inactive); in [12], -0.261 (inactive); in assay [13] it was -1.16 (inactive); in assay [14], -0.625 (inactive); in assay [16], -0.587 (inactive).

In the case of `COCCCNC(=O)[C@@]1(Cc2ccccc2)N=C(c2ccc(OCCCO)cc2)O[C@H]1c1ccccc1`, the composite z-score in [1] came out at 0.743; in assay [2], 1.2; in assay [3] it was 0.298; in assay [4], 0.155; in [5], 0.82; in [6] it was 1.38. Also, the composite z-score was found to be 1.33 in assay [7]; 1.08 in assay [9]; 1.17 in assay [10]; 1.42 in assay [11]; 3.36 in [15]; 0.355 in assay [17]. In addition, the composite z-score was -0.416 in assay [18], 0.6 in assay [19] and 0.265 in [20]. Besides, the z-score in assay [8] was -1.4 (inactive); in assay [12], -1.69 (inactive); in [13], -0.475 (inactive); in assay [14] it was -1.74 (inactive); in assay [16], 0.474 (inactive).

Consider `[N-]=[N+]=NCc1ccccc1C[C@@]1(C(=O)NCC(O)CO)N=C(c2ccc(OCCCO)cc2)O[C@@H]1c1ccccc1N=[N+]=[N-]` (stereo not given in full), for which the composite z-score in assay [1] was 0.516; in assay [2] it was -0.133; in assay [3] it was 0.0109; in assay [4] it was 0.451; in [5], 0.669; in assay [6], 1.78. The composite z-score in assay [7] was found to be 1; in assay [9] it was 1.66; in assay [10], 0.0139; in assay [11], 1.53; in assay [15], 3.53; in assay [17], 0.36. Also, the composite z-score in [18] is 0.633; in assay [19], 0.618; in [20] it was 0.118. For the same compound, the z-score is -0.755 (inactive) in assay [8]; -1.01 (inactive) in assay [12]; -0.348 (inactive) in [13]; 1.99 (inactive) in assay [14]; 1.73 (inactive) in assay [16].
